# From PubChem BioAssay
# Values without a mark were called inactive. For some of these results: Results with a measured potency or affinity are listed apart. Calls of active or inactive are those of the source. Unless noted, how the calls were made is not given here.
# Key:
# [1] = antimalarial activity against Dd2 strain (AID 2302;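 active means growth inhibition above 50% at the single 2 µM test dose, taken to imply half-maximal potency below 2 µM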;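 further: 0% = DMSO untreated growth and 100% = chloroquine plus artemisinin killed control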); conditions: P. falciparum Dd2 in RBCs, LDH growth readout, 72 h; at 2 µM; hits give high values
# [2] = human hepatoma cell viability loss – ATP luminescence, cytotoxicity control for P. falciparum antimalarial project, primary screen (AID 2303;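 active means inhibition above 50%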;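 further: 0% = DMSO wells and 100% = digitonin-killed cells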); conditions: HepG2 viability, 24-48 h, at 10 µM, hits give high values
# [3] = target: L-lactate dehydrogenase (Plasmodium falciparum (isolate CDC / Honduras)) (UniProt Q27743); assay: PfLDH activity inhibition – cell lysate, 3D7 strain, counter-screen for P. falciparum growth inhibition project (AID 2304);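 further: 0% = vehicle and 100% = reference inhibitor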; conditions: P. falciparum 3D7 crude extract, LDH APAD/NBT absorbance; at 2 µM; hits give high values
# L-lactate dehydrogenase (Plasmodium falciparum (isolate CDC / Honduras)), sequence (Q27743 whole entry, looked up): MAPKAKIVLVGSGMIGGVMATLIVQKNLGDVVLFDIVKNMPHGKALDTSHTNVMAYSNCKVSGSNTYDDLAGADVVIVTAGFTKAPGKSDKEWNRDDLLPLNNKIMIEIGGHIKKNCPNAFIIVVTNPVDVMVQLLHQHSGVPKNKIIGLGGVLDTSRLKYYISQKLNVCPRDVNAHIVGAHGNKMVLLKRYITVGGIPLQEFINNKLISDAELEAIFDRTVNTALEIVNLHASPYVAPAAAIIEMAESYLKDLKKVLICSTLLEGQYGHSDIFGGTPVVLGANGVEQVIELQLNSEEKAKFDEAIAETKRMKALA
# [4] = inhibition of 3D7 malaria parasite growth – strain 3D7 (AID 2306);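 further: 0% = DMSO wells and 100% = chloroquine plus artemisinin control wells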; conditions: P. falciparum 3D7 erythrocytic growth, LDH absorbance, 72 h; at 2 µM; hits give high values
# [5] = target: Calcium-dependent protein kinase 1 (Plasmodium falciparum (isolate 3D7)) (UniProt P62344); assay: PfCDPK1 kinase inhibitors, biochemical, TCAMS library (AID 1159585; cut-off not given, nearly all actives have IC50 up to about 0.98 µM;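 further: inhibitors leave more ATP so luminescence rises with inhibition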); conditions: recombinant PfCDPK1, Kinase-Glo ATP depletion luminescence
# Calcium-dependent protein kinase 1 (Plasmodium falciparum (isolate 3D7)), sequence (P62344 whole entry, looked up): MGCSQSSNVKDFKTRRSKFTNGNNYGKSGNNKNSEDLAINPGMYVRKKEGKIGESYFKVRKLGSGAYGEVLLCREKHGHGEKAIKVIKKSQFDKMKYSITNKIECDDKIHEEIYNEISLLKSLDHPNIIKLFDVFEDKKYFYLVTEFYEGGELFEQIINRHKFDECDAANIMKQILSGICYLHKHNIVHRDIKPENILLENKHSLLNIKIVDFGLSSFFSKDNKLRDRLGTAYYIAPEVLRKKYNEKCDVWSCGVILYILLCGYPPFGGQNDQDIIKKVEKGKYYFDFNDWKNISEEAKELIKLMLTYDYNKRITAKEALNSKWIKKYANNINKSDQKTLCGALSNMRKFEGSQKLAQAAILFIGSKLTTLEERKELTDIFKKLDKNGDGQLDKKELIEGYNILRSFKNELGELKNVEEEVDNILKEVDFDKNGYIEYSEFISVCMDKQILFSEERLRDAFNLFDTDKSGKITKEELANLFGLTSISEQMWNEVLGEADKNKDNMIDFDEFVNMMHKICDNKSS
# [6] = target: Plasmodium falciparum protein kinase 6 (PK6, PF3D7_1337100) (UniProt Q8IDW1); assay: PfPK6 kinase inhibitors, biochemical, TCAMS library (AID 1159586); conditions: recombinant PfPK6, Kinase-Glo ATP depletion luminescence
# Plasmodium falciparum protein kinase 6 (PK6, PF3D7_1337100), sequence (Q8IDW1 1-305): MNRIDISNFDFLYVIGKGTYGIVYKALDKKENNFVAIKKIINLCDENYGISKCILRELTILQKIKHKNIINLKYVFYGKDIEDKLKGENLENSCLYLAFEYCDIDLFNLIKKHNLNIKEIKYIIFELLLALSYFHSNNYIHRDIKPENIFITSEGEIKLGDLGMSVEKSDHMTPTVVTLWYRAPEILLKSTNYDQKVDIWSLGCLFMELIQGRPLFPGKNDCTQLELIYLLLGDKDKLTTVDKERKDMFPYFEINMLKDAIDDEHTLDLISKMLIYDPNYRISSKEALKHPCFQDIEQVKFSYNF
# [7] = target: Protein kinase 7 (PK7), Plasmodium falciparum 3D7 (PF3D7_0213400) (UniProt Q7YTF7); assay: inhibition of Plasmodium PK7 catalytic activity – biochemical, TCAMS antimalarial set, Kinase-Glo luminescence (AID 1159587); conditions: recombinant PfPK7, Kinase-Glo ATP depletion luminescence
# Protein kinase 7 (PK7), Plasmodium falciparum 3D7 (PF3D7_0213400), sequence (Q7YTF7 1-343): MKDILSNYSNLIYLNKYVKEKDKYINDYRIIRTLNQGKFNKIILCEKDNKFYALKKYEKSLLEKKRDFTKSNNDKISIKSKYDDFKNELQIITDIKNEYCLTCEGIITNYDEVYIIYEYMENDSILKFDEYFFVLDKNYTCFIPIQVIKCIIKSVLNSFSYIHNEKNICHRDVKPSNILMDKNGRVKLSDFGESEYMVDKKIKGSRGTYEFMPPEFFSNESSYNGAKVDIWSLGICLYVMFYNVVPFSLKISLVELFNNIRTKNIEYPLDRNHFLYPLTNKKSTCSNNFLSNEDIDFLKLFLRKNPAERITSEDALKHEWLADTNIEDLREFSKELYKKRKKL
# [8] = target: Calcium-dependent protein kinase 4 (Plasmodium falciparum (isolate 3D7)) (UniProt Q8IBS5); assay: PfCDPK4 kinase inhibitors, biochemical, TCAMS library (AID 1159588; cut-off not given, nearly all actives have IC50 up to about 0.91 µM); conditions: recombinant PfCDPK4, Kinase-Glo ATP depletion luminescence
# Calcium-dependent protein kinase 4 (Plasmodium falciparum (isolate 3D7)), sequence (Q8IBS5 whole entry, looked up): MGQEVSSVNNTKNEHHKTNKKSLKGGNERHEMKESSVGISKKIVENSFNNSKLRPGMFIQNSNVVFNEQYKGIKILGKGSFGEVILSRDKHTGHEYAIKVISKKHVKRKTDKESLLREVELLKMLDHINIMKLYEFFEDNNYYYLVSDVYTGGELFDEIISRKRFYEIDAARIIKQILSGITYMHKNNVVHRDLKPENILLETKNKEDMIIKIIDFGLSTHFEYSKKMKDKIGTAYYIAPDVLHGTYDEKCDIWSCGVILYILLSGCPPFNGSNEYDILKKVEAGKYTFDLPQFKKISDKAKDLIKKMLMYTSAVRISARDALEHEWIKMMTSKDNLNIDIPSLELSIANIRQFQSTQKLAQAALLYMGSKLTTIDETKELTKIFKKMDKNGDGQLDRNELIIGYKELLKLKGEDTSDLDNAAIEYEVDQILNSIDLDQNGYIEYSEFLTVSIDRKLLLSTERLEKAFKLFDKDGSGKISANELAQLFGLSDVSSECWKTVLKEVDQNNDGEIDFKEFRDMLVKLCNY
Compound,growth inhibition [1],inhibition [2],inhibition [3] [%],growth inhibition [4],outcome [5],outcome [6],outcome [7],outcome [8]
FC(F)(F)c1ccc2nc(-c3cccc(-c4ccc(CNCCc5ccncc5)cc4)c3)[nH]c2c1,100% (active),23%,-1,99% (active),inactive,inactive,inactive,inactive
Cc1nnc2c(NC(=O)NC3CCCC3)cc3cc(-c4ccc(CN5CCCCC5)cc4)ccc3n12,93% (active),100% (active),-3,99% (active),inactive,inactive,inactive,inactive
Cc1c(F)cc(C(=O)NC2CC2)cc1-c1ccc2c(cnn2S(=O)(=O)c2ccc(Cl)s2)c1,50% (active),24%,-4,81% (active),inactive,inactive,inactive,inactive
CO/C(=C/C=C/c1cc2cc(Cl)c(Cl)cc2[nH]1)C(=O)NC1CC(C)(C)N(C)C(C)(C)C1,85% (active),58% (active),-12,99% (active),inactive,inactive,inactive,inactive
CC(C)c1ccc(NS(=O)(=O)c2cccc(C(=O)NC3CCN(CC4CCCCC4)CC3)c2)cc1,69% (active),71% (active),0,93% (active),inactive,inactive,inactive,inactive
CN(C)CCNC(=O)c1cc2c(-c3ccc(Cl)cc3)nn(C)c2s1,81% (active),18%,-1,98% (active),inactive,inactive,inactive,inactive
CCCNCc1ccc(-c2ccc(CN(CCOC)C(=O)c3nn(-c4ccccc4)nc3C)cc2)nc1,71% (active),18%,3,99% (active),inactive,inactive,inactive,inactive
Cc1cccc(Cl)c1S(=O)(=O)N1CCCCC(c2ccc(C(F)(F)F)cc2)=N1,100% (active),5%,1,100% (active),inactive,inactive,inactive,inactive
CO/C(=C\C=C\c1cc2cc(Cl)c(Cl)cc2[nH]1)C(=O)NCCCN1CCN(c2cccc(OC)c2)CC1,93% (active),61% (active),0,100% (active),inactive,inactive,inactive,inactive
COc1ccc(CNCc2ccccc2)cc1-c1ccc(OC)c(S(=O)(=O)NCCN2CCCC2)c1,55% (active),14%,-5,100% (active),inactive,inactive,inactive,inactive
Cc1nc(-c2nc(N3CCOCC3)ncc2-c2ccsc2)sc1C,75% (active),5%,-7,89% (active),inactive,inactive,inactive,inactive
CCc1cn2c3c(cc(C(=O)N[C@@H](Cc4cccc(F)c4)[C@H](O)CNC4CCCCC4)cc13)N(C)S(=O)(=O)CC2,99% (active),5%,0,99% (active),inactive,inactive,inactive,inactive
Cc1ccc2nc(-c3ccccc3Nc3ccnc4cc(-c5nccs5)ccc34)[nH]c2c1,100% (active),40%,-5,101% (active),inactive,inactive,inactive,inactive
CCC1CN2CCc3c([nH]c4ccccc34)C2CC1CC1=NCCc2c1[nH]c1ccccc21 (stereo not given),47%,20%,-8,100% (active),inactive,inactive,inactive,inactive
COc1ccc(NC(=O)/C=C/c2ccc(Cl)c(C(F)(F)F)c2)cc1OCCN(C(C)C)C(C)C,28%,18%,-1,95% (active),inactive,inactive,inactive,inactive
Cc1cc(CNCCCCCCNCc2cccc([N+](=O)[O-])c2)ccc1O,-1%,13%,-8,90% (active),inactive,inactive,inactive,inactive
Cc1ccc(NC(=O)c2ccc3ncccc3c2)cc1OC1CCN(CCC(C)C)CC1,48%,2%,-4,94% (active),inactive,inactive,inactive,inactive
Cc1nc2c(c(C)nn2C(C)(C)C)c(C)c1CCC(=O)Nc1ccc(CN2CCCC2)cc1,5%,1%,0,89% (active),inactive,inactive,inactive,inactive
Cc1ccc(NC(=O)NC2CCN(c3ccnc4cc(Cl)ccc34)CC2)cc1,47%,4%,-2,101% (active),inactive,inactive,inactive,inactive
COc1ccccc1CCNc1nc(C)cc(N[C@@H](Cc2ccccc2)C(=O)NCc2cccc(F)c2)n1,86% (active),31%,-2,99% (active),inactive,inactive,inactive,inactive
